An excerpt weighted towards active compounds, which were near 0.95% of everything screened.
TbPYK inhibitor: inhibitors of Trypanosoma brucei pyruvate kinase. Q57TT1. TbPYK enzyme, Kinase-Glo Plus ATP luminescence, 45 min. Potency, µM (top dose mostly 76.8 µM), inactives show at the highest dose activity, negative = inhibition, most hits filed as inhibitors. actives 0.12% (n = 410,000); also: nearly all actives have a fitted effect of over 50% in size
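Activity of T. brucei pyruvate kinase was followed by Kinase-Glo Plus luminescence after the enzyme reacted 45 min at room temperature with 130 uM ADP (final) and substrate. Test compounds were added before ADP at multiple concentrations.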
Giardia FBPA inh-1: blocks Giardia fructose-bisphosphate aldolase activity; purified Giardia FBPA; Potency, µM (titrated, usually from 59.6 µM), for inactives: at the top dose activity, negative = inhibition, actives largely listed as inhibitors; actives 0.71% (n = 290,000); A8B2U2; also: nearly all actives have a fitted effect of over 55% in size
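40 nM FBPA preincubated 10 min at RT with compound (up to 57.5 uM final), then substrate plus GAPDH/TPI/NAD/arsenate coupling and diaphorase/resazurin added. Fluorescence read after 20 min at RT, 525/598 nm.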
LmPK inhibitor: LmPK (Leishmania mexicana) enzyme inhibition. purified LmPK, Kinase-Glo ATP luminescence, 1 h. actives 0.37% (n = 290,000). AID 1721. Potency, µM (doses to about 57.5 µM), inactives show top-dose activity change, negative = inhibition, actives largely listed as inhibitors
Target sequence (Q27686 whole entry, looked up): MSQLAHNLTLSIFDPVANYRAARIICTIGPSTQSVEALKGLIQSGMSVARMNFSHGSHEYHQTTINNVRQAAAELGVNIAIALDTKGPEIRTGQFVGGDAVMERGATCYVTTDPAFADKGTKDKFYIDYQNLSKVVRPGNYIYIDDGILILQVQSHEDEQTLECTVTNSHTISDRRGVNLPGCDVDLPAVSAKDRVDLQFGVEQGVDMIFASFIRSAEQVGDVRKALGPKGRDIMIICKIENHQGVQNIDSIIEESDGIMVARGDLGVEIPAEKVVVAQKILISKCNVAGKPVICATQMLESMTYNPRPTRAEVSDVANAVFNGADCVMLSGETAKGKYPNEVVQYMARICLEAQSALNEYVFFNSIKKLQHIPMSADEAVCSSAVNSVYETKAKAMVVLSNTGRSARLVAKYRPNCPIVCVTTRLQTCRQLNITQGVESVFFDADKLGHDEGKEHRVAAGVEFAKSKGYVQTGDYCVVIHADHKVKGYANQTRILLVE
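qHTS format; LmPK 0.1 nM; substrates PEP 0.5 mM and ADP 0.1 mM. One-hour room-temperature incubation, then coupled luciferase luminescence; 0.5 nM enzyme wells mark activation.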
RE007 growth inh: less growth of the S. pombe RE007 Vpr strain | AID 651644 | actives 0.21% (n = 360,000) | S. pombe RE007 Vpr strain, BacTiter-Glo ATP luminescence, 24 h | Potency, µM (titrated, usually from 92.2 µM), inactives show top-dose activity change, negative = less growth, actives largely listed as inhibitors; active = well fitted falling curve with a large enough effect; inconclusive = small, poorly fitted or top-dose-only effect; inactive = no such curve, though single readings can be large or run the other way; also: nearly all actives have a fitted effect of over 50% in size
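Fission yeast strain RE007, carrying one chromosomally integrated HIV-1 vpr copy, was seeded at OD 0.01 in PMG+AL medium with 23 nL pinned compound. After 24 h at 30 °C and 99% humidity, viability was read by BacTiter-Glo luminescence.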
Giardia growth: Giardia lamblia growth inhibition. Giardia lamblia trophozoite growth inhibition. AID 2785. actives 5% (n = 1,500). shares compounds with Giardia FBPA inh-1. Potency, µM (top dose mostly 57.5 µM), without a hit: top-dose activity change, negative = inhibition, usual class: inhibitors;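 also: trophozoites exposed to compound for 48 h at 37 °C; nearly all actives have a fitted effect of over 70% in size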
Mammalian tox: mammalian cytotoxicity of Giardia aldolase inhibitor hits | mammalian cell viability counter-screen, qHTS | Potency, µM (series often up to 57.5 µM), without a hit: at the highest dose viability change, negative = toxicity, usual class: inhibitors | shares compounds with Giardia FBPA inh-1 | actives 4% (n = 1,500);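 also: Chinese hamster ovary cells used as mammalian cytotoxicity surrogate; viability measured as cellular ATP by luminescence; compound exposure lasted 48 h before reading; nearly all actives have a fitted effect of over 60% in size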
Giardia FBPA inh-2: confirmation of Giardia fructose-bisphosphate aldolase inhibitors | shares compounds with Giardia FBPA inh-1 | purified Giardia aldolase enzyme activity, qHTS | Potency, µM (titrated, usually from 57.5 µM), inactives show at the highest dose activity change, negative = inhibition, usual class: inhibitors | actives 5% (n = 1,500); also: nearly all actives have a fitted effect of over 45% in size
Rabbit FBPA inh: blocks rabbit muscle aldolase in Giardia aldolase selectivity test | shares compounds with Giardia FBPA inh-1 | Rabbit muscle FBPA enzyme inhibition, selectivity counter-screen | Potency, µM (series often up to 57.5 µM), inactives show at the highest dose activity, negative = inhibition, hits mostly inhibitors | actives 4% (n = 1,500) | AID 2794; also: nearly all actives have a fitted effect of over 60% in size
GAPDH counter: counter-screen for Giardia aldolase inhibitors: GAPDH coupling enzyme. shares compounds with Giardia FBPA inh-1. GAPDH coupling enzyme counterscreen, biochemical, qHTS. Potency, µM (doses to about 57.5 µM), for inactives: at the top dose activity change, negative = inhibition, most hits filed as inhibitors. actives 6% (n = 1,500); also: nearly all actives have a fitted effect of over 55% in size
Starred values were filed as active, the others as inactive; ? = inconclusive; . = no result given; [ ] = remark or other dose. Unless noted, calls follow the shape of the dose curve; as a rule, active = well fitted curve in the direction sought with a large enough effect; inconclusive = small, poorly fitted or top-dose-only effect, or another doubt; inactive = no such curve, though single readings can be large; an effect the other way counts as inactive or inconclusive. % is scaled to controls: 0 for no effect and ±100 for the full control effect; potency is read from the fitted curve at half-maximal effect.

SMILES	TbPYK inhibitor	Giardia FBPA inh-1	LmPK inhibitor	RE007 growth inh	Giardia growth	Mammalian tox	Giardia FBPA inh-2	Rabbit FBPA inh	GAPDH counter
CN1C(=O)/C(=C2\SC(=S)N(CCCCCC(=O)O)C2=O)c2ccccc21	4%	-1%	-11%	-12%	.	.	.	.	.
CCCNC(=O)NS(=O)(=O)c1ccc(Cl)cc1	0%	-10%	5%	7%[18.4 µM]	.	.	.	.	.
CC(C)Nc1cccnc1N1CCN(C(=O)c2cc3cc(NS(C)(=O)=O)ccc3[nH]2)CC1	4%	.	.	.	.	.	.	.	.
CCC(=O)NC(=S)Nc1ccc(NC(=O)c2cccnc2)cc1	0%	-1%	1%	-11%	.	.	.	.	.
Cn1c(=O)c(-c2ccccc2)nc2cnc(N3CCOCC3)nc21	.	8%	.	.	.	.	.	.	.
CCOC(=O)C1CCCN(Cc2ccc(OCc3ccccc3)c(OC)c2)C1 (stereo unspecified)	19%	-29%	1%	-14%	.	.	.	.	.
CC(C)(C)NNC(=S)Nc1ccc(S(=O)(=O)N2CCOCC2)cc1	1%	22µM*	1%	-1%	-3%[10.4 µM]	-5%	0%	7%	8%
O=C(Oc1c(CN2CCOCC2)cc(Cl)c2cccnc12)c1ccccc1F	4%	16µM*	4%	?	7.9µM*	7.9µM*	?	?	-27%
CCCn1c(/N=C/c2ccccc2O)nc2ccccc21	-1%	-2%	-4%	-9%	.	.	.	.	.
COC1CCCCC1Nc1ccc(C)c(C)c1 (stereo unspecified)	10%	20µM*	4%	-4%	15%[10.4 µM]	16%	-6%	4%	3%
CCOC(=O)CN1C(=O)/C(=C2\SC(=S)N(NC(=O)c3cccnc3)C2=O)c2ccccc21	11%	14µM*	0%	-16%	6.3µM*	15%	-24%	-16%	?
Cc1nnc(SCC2=C(C(=O)O)N3C(=O)C(NC(=O)c4cccc(F)c4F)C3SC2)s1 (stereo unspecified)	-6%	14µM*	0%	14%	5%[10.4 µM]	-6%	1%	-6%	6%
C[C@@H]1CN(CC(=O)Nc2ccc3c(c2)Cc2cccc(-c4cc(=O)cc(N5CCOCC5)o4)c2S3)C[C@H](C)O1	0%	.	.	.	.	.	.	.	.
O=C(N/N=C/c1ccccn1)c1cc(C2CC2)nc2ccccc12	-5%	8%	-1%	14%	.	.	.	.	.
c1nc(NC2CCCCCC2)c2[nH]cnc2n1	0%	-12%	-3%	0%	.	.	.	.	.
O=C(NC(=S)Nc1cccnc1)c1ccccc1	-1%	13µM*	-2%	10%	-19%	6%	1%	11%	7%
COc1cc(OC)cc(C(=O)NNC(=S)NC(=O)c2cccnc2)c1	-3%	2µM*	3%	6%	16µM*	7%	13%	9%	14%
CC(=O)N(C)c1ccc(N=Nc2c(C)[nH]n(-c3ccccc3)c2=O)cc1	0%	4.5µM*	2%	-9%	19%	0%	5%	5%	15%
Fc1ccc(-n2c(=S)[nH]c3cccnc32)cc1	?	18µM*	-2%	9%	28%	-15%	-2%	2%	16%
Cc1ccc2nc(-c3cccc(N)c3)oc2c1	-15%	6%	-5%	-11%	.	.	.	.	.
O=c1nc(N/N=C/c2ccccn2)cn[nH]1	-13%	0.71µM*	-16%	15%	-25%[38.3 µM]	?	8%	-9%	-6%
CC1=NN(C(N)=S)C(C)(C)C1	-1%	11µM*	-6%	13%	-13%	17%	2%	10%	9%
CN(CCc1ccccn1)Cc1ccc(Cl)cc1Cl	27%	18µM*	-4%	-7%	23%	5%	2%	0%	13%
CCCc1nnc(NC(=O)c2cc(=O)c3cc(Cl)ccc3o2)s1	-9%	.	.	.	.	.	.	.	.
COC(=O)c1c(-c2cccs2)csc1NC(=O)c1cc(OC)c(OC)c(OC)c1	-19%	.	.	.	.	.	.	.	.
SMILES	TbPYK inhibitor	Giardia FBPA inh-1	LmPK inhibitor	RE007 growth inh	Giardia growth	Mammalian tox	Giardia FBPA inh-2	Rabbit FBPA inh	GAPDH counter
Nc1ncnc2c1ncn2[C@@H]1O[C@H](COP(=O)(O)O)[C@@H](O)[C@@H]1O	.	4%[21.7 µM]	.	.	.	.	.	.	.
CC(N=Cc1ccccc1O)c1ccccc1 (stereo unspecified)	-16%	11%	-17%	1%	.	.	.	.	.
CSc1cccc(NC(=O)Cn2ncn3c(cc4ccccc43)c2=O)c1	0%	.	.	.	.	.	.	.	.
O=C1CN(C(=S)NC(=O)c2ccccc2[N+](=O)[O-])CCN1	4%	11µM*	-13%	13%	?	-7%	0%	8%	12%
COc1ccc(CCNc2nc(-c3ccc(OC)c(OC)c3)cc(C(F)(F)F)n2)cc1OC	13%	.	.	.	.	.	.	.	.
O=C(NNC(=O)c1ccccn1)c1cccc([N+](=O)[O-])c1	-2%	10µM*	0%	8%	?	?	-1%	-6%	-26%
Cc1onc(-c2c(Cl)cccc2Cl)c1C(=O)NC(=S)N1CCOCC1	-13%	4µM*	-28%	13%	-4%[38.3 µM]	?	-6%	5%	3%
CCCCCCCC1=CC2=CC(=O)C(C)(O)C(=O)C2=CN1CCCC (stereo unspecified)	.	-15%[12.9 µM]	.	.	.	.	.	.	.
COc1cc(C(=O)NC(=S)Nc2ccc([N+](=O)[O-])cc2)cc(OC)c1OC	-4%	13µM*	2%	-15%	-25%	-3%	11%	8%	5%
COc1cccc(N=Nc2c(C)[nH]n(-c3ccccc3)c2=O)c1	0%	3.5µM*	3%	-7%	-16%[38.3 µM]	-3%	-11%	5%	-5%
O=c1c2c3c(sc2nc2n1CCCS2)CCCC3	-1%	0%	0%	?	.	.	.	.	.
O=[N+]([O-])c1ccc(S(=O)(=O)N2CCN(Cc3ccco3)CC2)cc1	40%	.	1%	-8%	.	.	-5%	-8%	5%
COc1ccc(CN2CCN(C(=O)c3cccc(OC)c3OC)CC2)cc1OC	3%	20µM*	0%	-6%	12%	1%	8%	4%	8%
CCOc1ccccc1NS(=O)(=O)c1ccc2c(c1)CC(C)N2C(=O)C1CCC1 (stereo unspecified)	-22%	.	.	.	.	.	.	.	.
